In PubChem BioAssay (NCI):
The panel holds about 79,000 compounds, 15% with a hit somewhere; the sample as a whole holds those more often. Unmarked numbers belong to inactive results. The source made the active and inactive calls. No stated cut-off is given here; in the data, active means growth inhibition above about 70%; inactive means the rest.

Test: NCI Yeast Anticancer Drug Screen. Data for the cln2 rad14 strain (AID 165);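 further: 0% = growth equal to vehicle treated cultures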
Conditions: S. cerevisiae cln2 rad14 strain, at 50.0 µM, stronger effect = higher value
Method in brief: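 Relative to vehicle controls, growth inhibition of compound-treated cln2 rad14 yeast was recorded.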
NC(=O)c1ccccn1 showed a growth inhibition of 18.3%.
COc1cc(C=Nc2ccc(C(C)C)cc2)cc(OC)c1OC gave a growth inhibition of 8.35%.
With CC(=O)OCC(=O)COC(C)=O the growth inhibition was 8.5%.
Compound CCCCNc1ccc([N+](=O)[O-])cc1[N+](=O)[O-] has a growth inhibition of 6.55%.
Nc1ncc(C(=O)O)c(N)n1 showed a growth inhibition of -19.2%.
Work on COC1=CC(=O)C=C(OC)C1=O yielded a growth inhibition of 6.25%.
For C/C=C/[C@@]1(OC(=O)c2ccccc2)C[C@@H]2CCCC[C@@H]21, the growth inhibition was 23.3%.
In the case of CN(C)CCN(C(=Nc1ccccc1)N1CCCC1)c1ccccc1, the growth inhibition is reported as 17.1%.
Compound CCOC(=O)C(C(=O)OCC)=C1c2ccccc2Oc2ccccc21 has a growth inhibition of -17.6%.
With C=C(C)COCc1ccc(C(C)(C)CC(C)(C)C)cc1 the growth inhibition was -23.5%.
O=[N+]([O-])c1ccc(N=NC(=S)NNc2ccccc2)cc1 showed a growth inhibition of -3.35%.
[O-]/[N+](=C\c1ccc(Cl)cc1)c1ccccc1 showed a growth inhibition of -8.85%.
With Cc1ccc(/S(Cc2ccccc2)=N\S(=O)(=O)c2ccc(C)cc2)cc1 (stereo not given) the growth inhibition was -13.3%.
Cc1nc(N)c2c(ncn2C2OC(CO)C(O)C2O)n1 (stereo not given) showed a growth inhibition of -8.8%.
Compound O=C1c2c(-c3ccccc3)ccc(-c3ccccc3)c2C(=O)c2c(-c3ccccc3)ccc(-c3ccccc3)c21 has a growth inhibition of -6.8%.
With COc1ccc(N2C(=O)C3c4[nH]c5ccc(OC)cc5c4C4CCC(C(C)(C)C)CC4C3C2=O)cc1 (stereo not given) the growth inhibition was -24%.
COCCC(N)C(=O)O (stereo not given) showed a growth inhibition of -22.8%.
Cc1sc2c(c1C)C(=O)c1cccn1-2 gave a growth inhibition of -2.8%.
O=[N+]([O-])c1ccc(-c2ccccc2-c2ccccc2)cc1 showed a growth inhibition of -38.1%.
In the case of OC1OCC(COc2ccc(Cl)cc2)OC1O (stereo not given), the growth inhibition is reported as 1.25%.
CN1C=CC(=Cc2ccccc2)C=C1 gave a growth inhibition of -25%.
Compound NC(=O)NNC(=O)c1nc[nH]c1[N+](=O)[O-] has a growth inhibition of -15.9%.
For c1cc2c(cc1CC1CO1)OCO2 (stereo not given), the growth inhibition was -18.4%.
With CC(=O)NCC(C)(C)C the growth inhibition was -16.2%.
In the case of CC(=O)NC(C)NC(C)=O, the growth inhibition is reported as -86.5%.
Work on CCC(C)(C)c1ccc(OCCCCNC(=O)c2ccc3ccccc3c2O)c(C(C)(C)CC)c1 yielded a growth inhibition of -37.1%.
Work on CCCCCCCCc1cc(CN2CCOCC2)c(O)c(CN2CCOCC2)c1 yielded a growth inhibition of 24.4%.
O=C(CCCC(=O)N/N=C/c1ccc(I)cc1)N/N=C\c1ccc(I)cc1 gave a growth inhibition of 25.1%.
N#CCCN(C1=NN(C(=O)CC(=O)Nc2cccc(Cl)c2)C(c2ccccc2)C1)c1ccccc1Cl (stereo not given) showed a growth inhibition of 11.5%.
Cc1cccc(NC(=O)O/N=C(\Cl)C(C)C)c1 showed a growth inhibition of 0.4%.
CCCCCN(CCCCC)CC(O)c1cccc2c1cc(Br)c1ccccc12 (stereo not given) gave a growth inhibition of 8.45%.
With O=C(O)c1cc(Cl)ccc1-c1ccc(Cl)cc1C(=O)Nc1ccc2c(c1)Cc1cc(Cl)cc(Cl)c1-2 the growth inhibition was 97.2% (active).
For Oc1ccc(NCc2ccccc2)cc1, the growth inhibition was -3.15%.
In the case of CC(C)C1CCC(C)(C=O)C1 (stereo not given), the growth inhibition is reported as -7.85%.
For CC1=C(C(=O)Nc2ccc([N+](=O)[O-])cc2)C(c2cccc([N+](=O)[O-])c2)C(C(=O)Nc2ccc([N+](=O)[O-])cc2)=C(C)N1, the growth inhibition was -17.1%.
With CC(=O)OCC(OC(C)=O)C1(O)CCC2C3CCC4=CC(=O)CCC4(C)C3CCC21C (stereo not given) the growth inhibition was 97.8% (active).
For CCN(CC)CCN1C(=O)C(=O)N(c2cccc3ccccc23)C1=O, the growth inhibition was -14.2%.
With COc1ccc(NC(=O)N2CC3CCN2CC3)cc1 the growth inhibition was -21.9%.
With O=c1[nH]c2nc[nH]c(=O)c2[nH]1 the growth inhibition was -11.8%.
Oc1ccc(Cl)cc1C=Nc1cnc2ccccc2c1 gave a growth inhibition of -10.9%.

Test: NCI Yeast Anticancer Drug Screen. Data for the bub3 strain (AID 167)
Conditions: S. cerevisiae bub3 mutant strain, at 50.0 µM, stronger effect = higher value
Method in brief: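 Screening used yeast with an engineered genetic alteration affecting cell cycle control. Compound-exposed cultures were compared with vehicle cultures, and reduced growth was taken as inhibition.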
For NC(=O)c1ccccn1, the growth inhibition was 0.75%.
COc1cc(C=Nc2ccc(C(C)C)cc2)cc(OC)c1OC gave a growth inhibition of -4.65%.
CC(=O)OCC(=O)COC(C)=O gave a growth inhibition of -2.2%.
In the case of CCCCNc1ccc([N+](=O)[O-])cc1[N+](=O)[O-], the growth inhibition is reported as 41.9%.
Compound Nc1ncc(C(=O)O)c(N)n1 has a growth inhibition of -12.3%.
COC1=CC(=O)C=C(OC)C1=O showed a growth inhibition of -25.4%.
For C/C=C/[C@@]1(OC(=O)c2ccccc2)C[C@@H]2CCCC[C@@H]21, the growth inhibition was 12.9%.
In the case of CN(C)CCN(C(=Nc1ccccc1)N1CCCC1)c1ccccc1, the growth inhibition is reported as 0.45%.
Work on CCOC(=O)C(C(=O)OCC)=C1c2ccccc2Oc2ccccc21 yielded a growth inhibition of 33.5%.
Work on C=C(C)COCc1ccc(C(C)(C)CC(C)(C)C)cc1 yielded a growth inhibition of -15.4%.
Work on O=[N+]([O-])c1ccc(N=NC(=S)NNc2ccccc2)cc1 yielded a growth inhibition of 20.2%.
Work on [O-]/[N+](=C\c1ccc(Cl)cc1)c1ccccc1 yielded a growth inhibition of -18.9%.
Compound Cc1ccc(/S(Cc2ccccc2)=N\S(=O)(=O)c2ccc(C)cc2)cc1 (stereo not given) has a growth inhibition of -27.8%.
Compound Cc1nc(N)c2c(ncn2C2OC(CO)C(O)C2O)n1 (stereo not given) has a growth inhibition of -9.15%.
With O=C1c2c(-c3ccccc3)ccc(-c3ccccc3)c2C(=O)c2c(-c3ccccc3)ccc(-c3ccccc3)c21 the growth inhibition was -2.6%.
Work on COc1ccc(N2C(=O)C3c4[nH]c5ccc(OC)cc5c4C4CCC(C(C)(C)C)CC4C3C2=O)cc1 (stereo not given) yielded a growth inhibition of 16.1%.
COCCC(N)C(=O)O (stereo not given) gave a growth inhibition of -11.6%.
With Cc1sc2c(c1C)C(=O)c1cccn1-2 the growth inhibition was -13.9%.
Compound O=[N+]([O-])c1ccc(-c2ccccc2-c2ccccc2)cc1 has a growth inhibition of 3.5%.
Work on OC1OCC(COc2ccc(Cl)cc2)OC1O (stereo not given) yielded a growth inhibition of -36.7%.
CN1C=CC(=Cc2ccccc2)C=C1 showed a growth inhibition of -10.8%.
For NC(=O)NNC(=O)c1nc[nH]c1[N+](=O)[O-], the growth inhibition was -18.2%.
Work on c1cc2c(cc1CC1CO1)OCO2 (stereo not given) yielded a growth inhibition of -22.5%.
Work on CC(=O)NCC(C)(C)C yielded a growth inhibition of -32%.
In the case of CC(=O)NC(C)NC(C)=O, the growth inhibition is reported as 7.25%.
CCC(C)(C)c1ccc(OCCCCNC(=O)c2ccc3ccccc3c2O)c(C(C)(C)CC)c1 gave a growth inhibition of -18.2%.
CCCCCCCCc1cc(CN2CCOCC2)c(O)c(CN2CCOCC2)c1 showed a growth inhibition of 12.8%.
With O=C(CCCC(=O)N/N=C/c1ccc(I)cc1)N/N=C\c1ccc(I)cc1 the growth inhibition was -1.05%.
With N#CCCN(C1=NN(C(=O)CC(=O)Nc2cccc(Cl)c2)C(c2ccccc2)C1)c1ccccc1Cl (stereo not given) the growth inhibition was -14.9%.
Work on Cc1cccc(NC(=O)O/N=C(\Cl)C(C)C)c1 yielded a growth inhibition of 35.4%.
CCCCCN(CCCCC)CC(O)c1cccc2c1cc(Br)c1ccccc12 (stereo not given) showed a growth inhibition of 0.85%.
For O=C(O)c1cc(Cl)ccc1-c1ccc(Cl)cc1C(=O)Nc1ccc2c(c1)Cc1cc(Cl)cc(Cl)c1-2, the growth inhibition was 95.6% (active).
Oc1ccc(NCc2ccccc2)cc1 gave a growth inhibition of 21.6%.
Work on CC(C)C1CCC(C)(C=O)C1 (stereo not given) yielded a growth inhibition of -5.75%.
CC1=C(C(=O)Nc2ccc([N+](=O)[O-])cc2)C(c2cccc([N+](=O)[O-])c2)C(C(=O)Nc2ccc([N+](=O)[O-])cc2)=C(C)N1 gave a growth inhibition of -15.3%.
In the case of CC(=O)OCC(OC(C)=O)C1(O)CCC2C3CCC4=CC(=O)CCC4(C)C3CCC21C (stereo not given), the growth inhibition is reported as 98.3% (active).
Compound CCN(CC)CCN1C(=O)C(=O)N(c2cccc3ccccc23)C1=O has a growth inhibition of -31.9%.
With COc1ccc(NC(=O)N2CC3CCN2CC3)cc1 the growth inhibition was -12.7%.
For O=c1[nH]c2nc[nH]c(=O)c2[nH]1, the growth inhibition was -6.05%.
Work on Oc1ccc(Cl)cc1C=Nc1cnc2ccccc2c1 yielded a growth inhibition of 9.1%.
